According to PubChem BioAssay:
Calls of active or inactive are those of the source. Unless noted, no rule for the calls is given here.

Legend:
[1] = test system: Wnt5a (protein binding on small-molecule microarray); experiment: Wnt5a binders on small-molecule microarray, primary screen, biophysical, 635/667 nm fluorescence (AID 1142); settings: 635 nm fluorescence, higher = more signal;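 also: fluorescence read at 667 nm with signal to noise per printed feature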
[2] = cell viability in Huh7 cells, primary screen, cytotoxicity control for HCV replication inhibitor project, CellTiter-Glo luminescence, basal, 48 h (AID 1143); settings: Huh7 HCV replicon, higher = more signal, called active from +8 up or from −8 down;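 also: Huh7 hepatoma cells carrying a hepatitis C replication reporter with no stimulus; test concentration not given here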
[3] = P. aeruginosa biofilm formation inhibitors, primary screen, PAO1 strain, BacTiter-Glo luminescence, LB-PBS (AID 1144); settings: 12 h, higher = more signal
[4] = CREB reporter modulators without forskolin, primary screen, cell-based, PC12, CRE-LacZ reporter, unstimulated (AID 1145); settings: no forskolin, luminescence, 4.5 h, higher = more signal, called active from +8 up or from −8 down
[5] = CREB reporter modulators under forskolin, primary screen, cell-based, PC12, CRE-LacZ reporter, forskolin-stimulated (AID 1146); settings: luminescence, 4.5 h, higher = more signal, called active from +8 up or from −8 down;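 also: PC12 cells with 6xCRE LacZ reporter stimulated by forskolin 10 µM; beta-galactosidase reporter signal reflecting CREB driven transcription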
[6] = molecular target: Streptavidin (Streptomyces avidinii) (UniProt P22629); experiment: streptavidin binders on small-molecule microarray, primary screen, artefact control for SMM compound annotation, biophysical, 635/667 nm fluorescence (AID 1147); settings: streptavidin binding, higher = more signal;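 also: signal reflects streptavidin binding to arrayed compounds as a control protein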
Streptavidin (Streptomyces avidinii), sequence (P22629 whole entry, looked up): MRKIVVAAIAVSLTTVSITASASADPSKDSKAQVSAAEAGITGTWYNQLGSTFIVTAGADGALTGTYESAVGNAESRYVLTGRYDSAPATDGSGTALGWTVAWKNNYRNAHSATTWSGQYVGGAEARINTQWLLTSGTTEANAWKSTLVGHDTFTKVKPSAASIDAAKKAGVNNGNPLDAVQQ

[7] = small-molecule binders of probe aInhba, primary screen, biochemical, small-molecule microarray, 635/667 nm fluorescence (AID 1148); settings: higher = more signal;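 also: score merges 667nm spot fluorescence with signal-to-noise for antibody binding to printed compounds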
Torsin-1A (Homo sapiens) [8] = molecular target: Torsin-1A (Homo sapiens) (UniProt O14656); experiment: torsin A binders from cell lysate, primary screen, small-molecule microarray, wild-type, 635/667 nm (AID 1149); settings: COS7 hTOR1A-WT lysate, 635 nm fluorescence, higher = more signal
Torsin-1A (Homo sapiens), sequence (O14656 whole entry, looked up): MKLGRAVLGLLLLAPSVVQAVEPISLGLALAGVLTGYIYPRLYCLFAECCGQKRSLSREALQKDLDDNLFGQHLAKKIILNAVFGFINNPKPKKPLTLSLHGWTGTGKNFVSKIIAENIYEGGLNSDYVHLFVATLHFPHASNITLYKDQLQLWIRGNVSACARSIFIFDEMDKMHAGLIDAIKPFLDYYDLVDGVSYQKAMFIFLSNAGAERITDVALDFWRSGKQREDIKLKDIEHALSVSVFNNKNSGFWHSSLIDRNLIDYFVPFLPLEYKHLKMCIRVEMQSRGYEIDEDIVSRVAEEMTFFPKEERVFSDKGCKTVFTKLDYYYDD

Torsin-1A (Homo sapiens) [9] = molecular target: Torsin-1A (Homo sapiens) (UniProt O14656); experiment: small-molecule binders of mutant TOR1A in lysate, primary screen, cell lysate, small-molecule microarray, COS7 lysate, 635/667 nm fluorescence (AID 1150); settings: COS7 hTOR1A mutant lysate, 635 nm fluorescence, higher = more signal;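 also: score pools 667 nm emission and signal to noise measuring lysate protein binding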
[10] = test system: Sonic hedgehog protein (Shh); experiment: small-molecule binders of Shh protein, primary screen, biochemical, small-molecule microarray, 635/667 nm fluorescence (AID 1151); settings: small-molecule microarray binding, 635 nm fluorescence; higher = more signal;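 also: Shh protein binding to compounds spotted on small-molecule microarray slides; score combines spot fluorescence intensity with signal-to-noise across triplicate slides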
[11] = E. coli DRC41 culture turbidity changes, primary screen, E. coli filamentation inducer project, strain DRC41, OD650, 48 h (AID 1152);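 also: E. coli MC1000 strain DRC41 lacking acrAB efflux pump and sulA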; settings: E. coli DRC41 (acrAB sulA), higher = more signal, called active from +8 up or from −8 down
[12] = small-molecule binders of probe aLefty1, primary screen, biochemical, small-molecule microarray, 635/667 nm fluorescence (AID 1153); settings: higher = more signal;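 also: score merges spot fluorescence with signal-to-noise ratio from the scanned slide images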
[13] = PSAC antagonists in infected red cells, primary screen, cell-based, P. falciparum Indochina, OD700, 1 h (AID 1154); settings: P. falciparum Indochina infected RBC osmotic lysis, higher = more signal, called active from +8 up or from −8 down
[14] = PSAC antagonists in infected red cells, primary screen, cell-based, P. falciparum Indochina, OD700, 2 h (AID 1155);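 also: lysis reports solute entry through the parasite surface anion channel PSAC; channel blockers reduce lysis of infected cells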; settings: P. falciparum Indochina infected erythrocytes, osmotic lysis OD700; higher = more signal, called active from +8 up or from −8 down
[15] = osmotic lysis modulators in infected erythrocytes, primary screen, PSAC antagonist project, cell-based, P. falciparum Indochina, OD700, 3 h (AID 1156); settings: higher = more signal, called active from +8 up or from −8 down
[16] = PSAC antagonists in infected red cells, primary screen, cell-based, P. falciparum Indochina, OD700, 18 h (AID 1157); settings: P. falciparum Indochina infected erythrocytes, osmotic lysis OD700, 18 h; higher = more signal, called active from +8 up or from −8 down
[17] = modulators of S6 phosphorylation in cells, primary screen, cell-based, A549, cytoblot, luminescence, serum-stimulated (AID 1158); settings: A549 phospho-S6 cytoblot, 5 h, higher = more signal;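 also: serum-stimulated A549 lung adenocarcinoma cells; signal is phosphorylated S6 detected by cytoblot immunostaining with HRP secondary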
[18] = molecular target: NADPH oxidase 2 (Homo sapiens) (UniProt P04839); experiment: NOX2-dependent H2O2 signal modulators, primary screen, NOX inhibitor project, cell-based, HEK293-NOX2, PMA-stimulated, Amplex Red fluorescence (AID 1159); settings: 45 min, higher = more signal, called active from +8 up or from −8 down; also: test concentration not given here
NADPH oxidase 2 (Homo sapiens), sequence (P04839 whole entry, looked up): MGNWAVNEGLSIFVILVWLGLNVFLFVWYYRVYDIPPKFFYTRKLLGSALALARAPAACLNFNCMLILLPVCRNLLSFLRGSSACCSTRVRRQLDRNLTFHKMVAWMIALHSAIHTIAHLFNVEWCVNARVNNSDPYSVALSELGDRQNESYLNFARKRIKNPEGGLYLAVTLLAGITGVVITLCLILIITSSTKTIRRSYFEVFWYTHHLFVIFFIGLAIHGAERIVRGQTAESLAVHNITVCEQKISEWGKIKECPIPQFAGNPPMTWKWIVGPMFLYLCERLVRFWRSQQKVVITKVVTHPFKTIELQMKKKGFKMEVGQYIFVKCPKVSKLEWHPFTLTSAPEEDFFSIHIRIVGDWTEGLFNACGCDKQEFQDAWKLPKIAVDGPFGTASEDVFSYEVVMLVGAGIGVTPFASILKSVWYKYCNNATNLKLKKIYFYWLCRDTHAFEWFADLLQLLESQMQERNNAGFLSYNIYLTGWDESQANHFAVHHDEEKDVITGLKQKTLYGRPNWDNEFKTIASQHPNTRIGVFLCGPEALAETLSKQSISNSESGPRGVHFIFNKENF

[19] = molecular target: NADPH oxidase 4 (Homo sapiens) (UniProt Q9NPH5); experiment: NOX4-dependent H2O2 signal modulators, primary screen, NOX inhibitor project, cell-based, HEK293-NOX4, tetracycline-induced, Amplex Red fluorescence (AID 1160); settings: 45 min, higher = more signal, called active from +8 up or from −8 down
NADPH oxidase 4 (Homo sapiens), sequence (Q9NPH5 whole entry, looked up): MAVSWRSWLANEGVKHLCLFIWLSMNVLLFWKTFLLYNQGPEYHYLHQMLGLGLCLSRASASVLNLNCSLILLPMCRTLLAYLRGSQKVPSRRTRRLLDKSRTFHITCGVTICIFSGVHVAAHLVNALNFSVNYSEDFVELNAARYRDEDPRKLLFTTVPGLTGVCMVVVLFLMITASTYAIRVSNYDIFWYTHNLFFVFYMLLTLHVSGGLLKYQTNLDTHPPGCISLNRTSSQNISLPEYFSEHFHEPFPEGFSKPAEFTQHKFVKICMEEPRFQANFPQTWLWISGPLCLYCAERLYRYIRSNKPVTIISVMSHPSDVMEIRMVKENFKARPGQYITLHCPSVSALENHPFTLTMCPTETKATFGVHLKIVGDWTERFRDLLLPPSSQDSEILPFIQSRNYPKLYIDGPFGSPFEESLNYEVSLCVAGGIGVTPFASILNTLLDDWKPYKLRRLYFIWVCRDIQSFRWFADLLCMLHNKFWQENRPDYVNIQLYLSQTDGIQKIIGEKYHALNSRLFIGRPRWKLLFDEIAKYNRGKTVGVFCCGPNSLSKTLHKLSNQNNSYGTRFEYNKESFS

[20] = molecular target: NADPH oxidase 5 (Homo sapiens) (UniProt Q96PH1); experiment: NOX5-dependent H2O2 signal modulators, primary screen, NOX inhibitor project, cell-based, HEK293-NOX5, Amplex Red fluorescence (AID 1161); settings: HEK293-NOX5, ionomycin, 45 min, higher = more signal
NADPH oxidase 5 (Homo sapiens), sequence (Q96PH1 whole entry, looked up): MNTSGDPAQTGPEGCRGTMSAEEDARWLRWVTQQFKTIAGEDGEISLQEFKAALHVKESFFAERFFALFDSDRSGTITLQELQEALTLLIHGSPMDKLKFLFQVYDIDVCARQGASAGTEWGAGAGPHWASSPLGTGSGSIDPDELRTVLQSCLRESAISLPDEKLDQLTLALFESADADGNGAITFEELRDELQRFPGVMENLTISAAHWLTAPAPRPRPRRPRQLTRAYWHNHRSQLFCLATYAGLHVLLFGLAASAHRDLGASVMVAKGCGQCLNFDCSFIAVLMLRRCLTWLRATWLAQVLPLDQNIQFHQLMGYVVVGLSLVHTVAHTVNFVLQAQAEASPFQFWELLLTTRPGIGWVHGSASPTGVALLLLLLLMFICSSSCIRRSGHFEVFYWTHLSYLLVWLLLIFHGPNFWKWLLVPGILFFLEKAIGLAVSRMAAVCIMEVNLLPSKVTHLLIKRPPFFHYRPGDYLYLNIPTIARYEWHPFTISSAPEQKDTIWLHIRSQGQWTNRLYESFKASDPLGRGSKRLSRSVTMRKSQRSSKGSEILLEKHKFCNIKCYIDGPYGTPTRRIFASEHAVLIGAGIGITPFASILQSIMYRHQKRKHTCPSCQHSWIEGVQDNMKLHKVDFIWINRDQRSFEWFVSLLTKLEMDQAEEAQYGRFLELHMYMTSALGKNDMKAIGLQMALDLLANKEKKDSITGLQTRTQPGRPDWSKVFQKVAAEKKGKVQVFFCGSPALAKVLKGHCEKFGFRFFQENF

Structure (SMILES)	composite z-score [1]	z-score [2]	z-score [3]	z-score [4]	z-score [5]	composite z-score [6]	composite z-score [7]	composite z-score (Torsin-1A (Homo sapiens) [8])	composite z-score (Torsin-1A (Homo sapiens) [9])	composite z-score [10]	z-score [11]	composite z-score [12]	z-score [13]	z-score [14]	z-score [15]	z-score [16]	z-score [17]	z-score [18]	z-score [19]	z-score [20]
C=C(CCCC)/C(=C/C[C@@H](OC(C)=O)c1ccc(OCCO)cc1)c1cnc2ccccc2c1	-0.0157	-0.842 (inactive)	-1.02 (inactive)	1.21 (inactive)	-0.438 (inactive)	0.514	-0.0405	-0.197	0.101	1.77	1.04 (inactive)	0.0038	24 (active)	6.92 (inactive)	2.09 (inactive)	1.34 (inactive)	0.684	-1.98 (inactive)	-0.0832 (inactive)	-2.21
CC1CC/C=C\[C@H]2OC34C=CCN(Cc5ccccc5)C(=O)[C@H]3N(CCCO)C(=O)[C@@H]4C2C(=O)O1 (stereo not given in full)	-0.403	-0.667 (inactive)	0.446 (inactive)	-0.0778 (inactive)	0.776 (inactive)	-0.942	-0.206	-0.681	-1.56	-0.233	0.144 (inactive)	-0.147	0.329 (inactive)	-0.093 (inactive)	-0.316 (inactive)	-0.254 (inactive)	-0.102	1.66 (inactive)	0.366 (inactive)	3.18
O=C(c1ccccc1)N1C(=O)[C@]2(COC(c3ccc(OCCCO)cc3)=N2)Cc2ccccc21	0.363	-3.03 (inactive)	-0.382 (inactive)	1.03 (inactive)	0.822 (inactive)	0.532	0.249	0.273	0.87	0.658	-0.788 (inactive)	0.638	27.1 (active)	17.8 (active)	3.39 (inactive)	1.35 (inactive)	-0.394	-0.0343 (inactive)	0.0715 (inactive)	-1.69
CC(C)C(CO)N1C(=O)[C@@H]2C3C(=O)OCCC/C=C\[C@H]3OC23C=CCN(CCN2CCOCC2)C(=O)[C@@H]13 (stereo not given in full)	0.0992	0.39 (inactive)	0.723 (inactive)	-0.212 (inactive)	-0.0271 (inactive)	-0.578	-0.251	-0.111	-0.184	0.856	-0.385 (inactive)	-0.07	0.81 (inactive)	0.179 (inactive)	0.148 (inactive)	0.16 (inactive)	-0.158	1 (inactive)	0.401 (inactive)	1.4
O=C1C[C@@](C(=O)NCCN2CCOCC2)(c2ccc([N+](=O)[O-])cc2)[C@@H](c2ccc(CO)cc2I)N1CC12CC3CC(CC(C3)C1)C2	0.92	-5.9 (inactive)	1.22 (inactive)	-0.269 (inactive)	-0.435 (inactive)	0.489	0.134	0.97	0.578	2.14	-0.942 (inactive)	0.344	18.9 (active)	10.2 (active)	0.797 (inactive)	1.28 (inactive)	0.238	-8.18 (active)	-1.75 (inactive)	1.58
CCC(CC)C(O)C1C=CC2C(=O)NC(=O)C2N1Nc1ccc(Cl)cc1Cl (stereo not given)	0.0146	-0.776 (inactive)	0.34 (inactive)	0.243 (inactive)	-0.273 (inactive)	0.673	0.225	-0.167	0.418	0.463	-1.69 (inactive)	0.348	1.55 (inactive)	0.65 (inactive)	0.0089 (inactive)	1.24 (inactive)	-1.5	-0.017 (inactive)	-4.41 (inactive)	-2.93
CC1CC/C=C\[C@H]2OC34C=CCN(C(C)(C)C)C(=O)[C@H]3N(C(C)CO)C(=O)[C@@H]4C2C(=O)O1 (stereo not given in full)	-0.273	0.4 (inactive)	1.01 (inactive)	-0.22 (inactive)	0.826 (inactive)	-1.3	-0.128	-0.468	-0.441	0.622	-0.265 (inactive)	-0.0984	1.42 (inactive)	0.576 (inactive)	0.545 (inactive)	0.355 (inactive)	0.021	0.499 (inactive)	-0.812 (inactive)	1.65
CC(C)NC(=O)[C@@H]1c2ccccc2C(=O)N(C2Cc3ccccc3C2)[C@H]1c1ccc(CO)cc1	-0.0402	-1.09 (inactive)	-0.737 (inactive)	0.441 (inactive)	-1.35 (inactive)	0.251	-0.128	-0.232	0.474	0.231	0.814 (inactive)	0.11	3.41 (inactive)	0.119 (inactive)	0.121 (inactive)	0.182 (inactive)	0.0063	-0.402 (inactive)	0.0797 (inactive)	-0.994
COc1cc(Br)cc(C(O)C2C=CC3C(=O)N(C)C(=O)C3N2N2CCCCC2)c1OC (stereo not given)	-0.274	0.4 (inactive)	-0.311 (inactive)	0.822 (inactive)	0.641 (inactive)	-0.39	-0.016	0.167	0.0369	-1.49	-1.8 (inactive)	0.152	0.712 (inactive)	1.27 (inactive)	0.126 (inactive)	1.17 (inactive)	-1.45	0.524 (inactive)	-3.5 (inactive)	-0.637
COc1cc(C(O)C2C=CC3C(=O)NC(=O)C3N2Nc2ccccn2)cc(OC)c1OC (stereo not given)	0.147	0.969 (inactive)	0.0747 (inactive)	0.0467 (inactive)	0.329 (inactive)	0.0266	0.0448	0.366	0.291	0.371	-1.57 (inactive)	0.19	0.0115 (inactive)	0.297 (inactive)	-0.928 (inactive)	0.409 (inactive)	-1.21	-1.42 (inactive)	-3.26 (inactive)	-2.9
COC(=O)[C@@]1(Cc2ccccc2)[C@H]2c3cc(C(=O)N4CCCC4)n(Cc4ccc(S(C)(=O)=O)cc4)c3C[C@H]2CN1C(=O)c1ccccc1	-0.0831	-1.22 (inactive)	0.779 (inactive)	0.959 (inactive)	0.266 (inactive)	2.21	0.401	0.758	0.81	-0.344	-0.94 (inactive)	0.198	1.98 (inactive)	0.238 (inactive)	0.716 (inactive)	0.742 (inactive)	-0.121	0.613 (inactive)	-1.16 (inactive)	-1.9
CO[C@H]1O[C@H](CO)[C@@H](OC(=O)Nc2ccc(C(F)(F)F)cc2)[C@H](OC(=O)Nc2ccc3c(c2)OCO3)[C@@H]1OC(=O)Nc1ccc2c(c1)OCO2	0.246	-4.31 (inactive)	0.999 (inactive)	0.652 (inactive)	-1.93 (inactive)	0.273	-0.157	1.81	1.23	0.57	-0.112 (inactive)	0.199	25.8 (active)	15.3 (active)	3.6 (inactive)	1.77 (inactive)	-0.176	-0.794 (inactive)	-0.393 (inactive)	-0.486
CCCCCCc1nc(-c2cc(C)c(OC)c(C)c2)cc2c1[Si](C(C)C)(C(C)C)OC2	-0.227	-2.72 (inactive)	-0.661 (inactive)	-0.0989 (inactive)	0.0738 (inactive)	0.0643	0.131	-0.646	-0.384	0.985	0.488 (inactive)	0.147	0.827 (inactive)	-0.0892 (inactive)	0.193 (inactive)	-0.351 (inactive)	0.296	-5.61 (inactive)	-1.72 (inactive)	-3.75
Cc1ccccc1C(O)C1C=CC2C(=O)N(c3ccccc3)C(=O)C2N1Nc1ccc(C(C)C)cc1 (stereo not given)	0.0944	-0.0816 (inactive)	-0.481 (inactive)	0.812 (inactive)	0.131 (inactive)	1.26	0.176	-0.0717	0.62	0.214	-1.6 (inactive)	0.317	1.85 (inactive)	1.05 (inactive)	0.918 (inactive)	0.974 (inactive)	-0.405	-1.22 (inactive)	-4.14 (inactive)	-4.42
O=C1c2ccccc2[C@](Cc2ccccc2I)(C(=O)NCC(F)(F)F)[C@H](c2ccc(CO)cc2)N1Cc1ccccc1Cl	0.0919	-0.703 (inactive)	-1.28 (inactive)	0.506 (inactive)	0.779 (inactive)	0.742	0.216	-0.14	0.34	1.37	0.193 (inactive)	-0.105	4.4 (inactive)	0.208 (inactive)	1.84 (inactive)	0.499 (inactive)	0.312	2.69 (inactive)	0.566 (inactive)	1.05
CO[C@H]1O[C@H](CO)[C@@H](OC(=O)Nc2cccc(F)c2)[C@H](OC(=O)Nc2ccccc2)[C@@H]1OC(=O)Nc1ccccc1	0.343	-5.79 (inactive)	-0.125 (inactive)	-0.459 (inactive)	-0.74 (inactive)	0.255	0.289	0.434	0.505	1.17	-1.17 (inactive)	0.22	8.61 (active)	1.93 (inactive)	-0.476 (inactive)	1.4 (inactive)	0.646	-1.12 (inactive)	-0.322 (inactive)	-1.08
C=CCC(OC(C)=O)[C@@H]1[C@@H](N(Cc2ccc(-c3ccccc3)cc2)C(=O)c2cccc3ccccc23)c2cc(OCCCO)ccc2N1C(=O)c1ccc(-c2ccccc2)cc1 (stereo not given in full)	0.0826	-1.6 (inactive)	-0.915 (inactive)	0.6 (inactive)	-0.531 (inactive)	0.232	0.0979	-0.0396	0.499	0.362	0.82 (inactive)	0.46	0.353 (inactive)	1.06 (inactive)	-0.291 (inactive)	0.358 (inactive)	0.121	0.299 (inactive)	-0.394 (inactive)	-4.31
